Screening results: PubChem BioAssay, several laboratories
Hits are enriched below; roughly 9.6% of the tested compounds scored in any of these assays.
Autophagy mod: alters autophagy in cells; 190,000 tested, 0.98% active; MEF GFP-LC3 puncta imaging; test concentration mostly 10 µM; calls only at 10 µM (by protocol);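 active = percentage of spot-positive cells more than 3 SD above its plate mean, without a fluorescence outlier flag or 80% toxicity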;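 also: spot-positive cell cutoff set from DMSO-treated cells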
bCat KO growth: beta-catenin-lacking colon tumor cell growth suppression; HCT116 beta-catenin knockout viability, CellTiter-Glo, 60 h; hits give low values; viability, % at 10 µM; 140,000 tested, 1.5% active; AID 818;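 active = viability at or under a set limit, the compound median less 4 SD, cut at about 6% in these data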;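 also: 0% = Hyamine 1622 control at 20 µM and 100% = untreated cell control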
Ins promoter up: MIN6 insulin promoter up-regulation | z-score at 5 µM | 190,000 tested, 0.3% active | AID 1625 | MIN6 insulin promoter-GFP reporter, high-content imaging; hits give high values;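 active = z-score above 3 at 5 µM with at least 500 cells counted in the well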
PTEN del growth: PTEN-deleted cell growth suppression; 140,000 tested, 1.2% active; viability, % at 10 µM; HCT116 PTEN-null viability, CellTiter-Glo, 60 h; hits give low values;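 active = viability at or below a set limit, 4 SD under the median of all tested compounds, cut at about 3.7% in these data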;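 also: PTEN knockout HCT116 line with beta catenin targeted HCT116 as companion control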
L major viab: reduces viability of Leishmania major promastigotes; resazurin fluorescence viability; inhibition, % at 10 µM; 200,000 tested, 9% active; AID 1063; in the data active = inhibition above about 50%;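 also: promastigotes grown with compound for 44 hours at 28 °C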
Insulin prom inh: TRM-6 insulin promoter activity inhibition | inhibition, % at 2 µM | 130,000 tested, 0.9% active | TRM-6 cells (human fetal islet line), insulin promoter-eGFP reporter, imaging; reporter expression induced with tamoxifen;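 active = inhibition above the mean plus 3 SD, with well images judged a real hit on visual review, cut at about 60% in these data, passing the limit was not always enough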
Active calls of the source: *.

What do the screens show for `CCCn1c(SCC(=O)OCC)nc(C(F)(F)F)cc1=O`?
Autophagy mod: inactive; Ins promoter up: 0.11; L major viab: 2.5; Insulin prom inh: 14.3

What do the screens show for `N#CC1=C(N)N(c2ccccc2)C2=C(C(=O)CCC2)C1c1ccsc1` (stereo unspecified)?
Autophagy mod: inactive; bCat KO growth: 88.7; Ins promoter up: -0.48; PTEN del growth: 86.2; L major viab: 55.4*; Insulin prom inh: -27.3

How did CC(C)C(NC(=O)c1ccc(C(C)(C)C)cc1)C(=O)OCC(=O)NC(=O)Cc1ccccc1 (stereo unspecified) do in these assays?
Autophagy mod: inactive; bCat KO growth: 96.5; Ins promoter up: 0.2; PTEN del growth: 96.3; L major viab: 50.2*; Insulin prom inh: 55.3

How did CCCCN1C(=O)c2ccc(C(=O)Nc3cccc(C)c3C)cc2C1=O do in these assays?
Autophagy mod: inactive; bCat KO growth: 90.8; Ins promoter up: -0.27; PTEN del growth: 88.0; L major viab: 0.8; Insulin prom inh: -10.3

How did C/C(=N\NC(=O)COc1ccc(C(C)(C)C)cc1)c1ccc(-n2ccnc2)cc1 do in these assays?
Autophagy mod: inactive; bCat KO growth: 50.6; Ins promoter up: 0.08; PTEN del growth: 49.7; L major viab: 52.4*

What do the screens show for `CCO[C@@H]1OC(C(=O)N2CCCCCCC2)=C[C@H](c2csc3ccccc23)[C@H]1CCCO`?
Autophagy mod: inactive; Ins promoter up: 0.92; L major viab: -6.0

Results for O=C1CSC(=S)N1CC1CCCO1 (stereo unspecified) ?
Autophagy mod: inactive; bCat KO growth: 68.4; Ins promoter up: -0.21; PTEN del growth: 61.1; L major viab: 80.9*

How did CCOC(=O)CC(=O)CSc1nc2c(c(-c3cccs3)c1C#N)CCC2 do in these assays?
Autophagy mod: inactive; bCat KO growth: 103.2; Ins promoter up: 1.07; PTEN del growth: 100.7; L major viab: -3.5

What do the screens show for `Nc1c(Cl)ncnc1N1CCCC1`?
Autophagy mod: inactive; Ins promoter up: -3.27; L major viab: -0.9; Insulin prom inh: 6.7

What do the screens show for `Cc1ccccc1CSCCNC(=O)CSCc1ccc([N+](=O)[O-])cc1`?
Autophagy mod: inactive; bCat KO growth: 86.4; Ins promoter up: -0.19; PTEN del growth: 84.0; L major viab: -3.2; Insulin prom inh: -27.6

How did CCOc1ccc2nc(NC(=O)c3ccccn3)sc2c1 do in these assays?
Ins promoter up: -1.35

How did Cn1c(SCCOc2ccccc2F)nc2ccccc2c1=O do in these assays?
Autophagy mod: inactive; Ins promoter up: 0.91; L major viab: 0.0

How did OCCC1CN(Cc2nc3ccccc3[nH]2)CCN1C1CCCC1 (stereo unspecified) do in these assays?
Autophagy mod: inactive; Ins promoter up: -0.33; L major viab: -5.0

Results for O=C(NCc1ccco1)c1ccc(COc2ccc(Cl)cc2)cc1 ?
Autophagy mod: inactive; bCat KO growth: 94.8; Ins promoter up: -0.09; PTEN del growth: 87.8; L major viab: 50.3*; Insulin prom inh: -29.7

How did C=CCNC(=O)/C(=C\C=C\c1ccccc1)NC(=O)c1ccc(OCCCC)cc1 do in these assays?
Autophagy mod: inactive; bCat KO growth: 89.7; Ins promoter up: -0.22; PTEN del growth: 81.7; L major viab: 0.6; Insulin prom inh: 6.9

What do the screens show for `OC1C2CN3CCN(C2)CC1(Cc1ccccc1)C3` (stereo unspecified)?
Autophagy mod: inactive; bCat KO growth: 1.4*; PTEN del growth: 0.7*; L major viab: 0.7; Insulin prom inh: -281.4

How did Cc1ccc(-n2ncc3c(N4CCC5(CC4)OCCO5)ncnc32)c(C)c1 do in these assays?
Autophagy mod: inactive; bCat KO growth: 72.7; Ins promoter up: -1.17; PTEN del growth: 72.8; L major viab: -3.1

What do the screens show for `O=C(CN1CCOCC1)N/N=C/c1ccc(-c2ccc(C(=O)O)cc2)o1`?
Ins promoter up: 0.29

How did Cc1cc(C)nc(N/N=C/C2=C(N3CCOCC3)C(=C\c3ccc(Cl)cc3)/CC2)n1 do in these assays?
Autophagy mod: inactive; bCat KO growth: 36.3; PTEN del growth: 43.8; L major viab: 30.4; Insulin prom inh: 9.1

How did C(#CCN1CCCC1)CC(c1ccccc1)c1ccccc1 do in these assays?
Autophagy mod: inactive; Ins promoter up: -0.7; L major viab: 100.0*

What do the screens show for `O=[N+]([O-])c1ccc(Nc2nc(N/N=C\c3ccc4c(c3)OCO4)nc(N3CCCCC3)n2)cc1`?
Autophagy mod: inactive; bCat KO growth: 74.2; PTEN del growth: 61.6; L major viab: 99.8*; Insulin prom inh: 21.4

What do the screens show for `CCN1C(=O)CC(NCc2ccc(S(N)(=O)=O)cc2)C1=O` (stereo unspecified)?
Ins promoter up: -0.42

What do the screens show for `CC(C)(C)C(=O)Nc1nnc(CSCc2ccccc2F)s1`?
Autophagy mod: inactive; bCat KO growth: 90.5; Ins promoter up: 0.75; PTEN del growth: 90.9; L major viab: 100.2*; Insulin prom inh: -9.4

What do the screens show for `Nc1ccc(C(=O)N/N=C\c2cc(N=Nc3cccc4ccccc34)ccc2O)cc1`?
Autophagy mod: inactive; bCat KO growth: 7.2; Ins promoter up: -0.72; PTEN del growth: 5.6; L major viab: 98.8*; Insulin prom inh: 0.0

How did Cc1ccc2nc(C(=O)N3CCc4c([nH]c5ccccc45)C3c3ccccn3)cn2c1 (stereo unspecified) do in these assays?
Autophagy mod: inactive; Ins promoter up: -0.99; L major viab: 68.2*; Insulin prom inh: -7.1

Results for Cc1ccc(S(=O)(=O)Oc2cccc(/C=N/n3cnnc3)c2)cc1 ?
Autophagy mod: inactive; bCat KO growth: 14.9; Ins promoter up: 0.19; PTEN del growth: 17.7; L major viab: 66.8*; Insulin prom inh: 34.2

What do the screens show for `COc1ccc(C2CC(=O)c3cnn(-c4nc(C)cc(C)n4)c3C2)cc1OC` (stereo unspecified)?
Ins promoter up: -0.37

Results for CCOC(=O)c1c(C)[nH]c(C(=O)COC(=O)c2cnc(C)cn2)c1C ?
Autophagy mod: inactive; bCat KO growth: 82.5; Ins promoter up: 0.72; PTEN del growth: 88.4; L major viab: -4.8

Results for CCN(CC)c1ccc(/C=N/NC(=O)CCC(=O)NCc2ccccc2)c(O)c1 ?
Autophagy mod: inactive; bCat KO growth: 17.7; Ins promoter up: -0.39; PTEN del growth: 16.0; L major viab: 97.6*; Insulin prom inh: -183.3

What do the screens show for `Cc1ccc(S(=O)(=O)N2CCCC2C(=O)NCCc2nc3ccccc3[nH]2)cc1` (stereo unspecified)?
Autophagy mod: inactive; bCat KO growth: 87.4; Ins promoter up: -0.65; PTEN del growth: 80.6; L major viab: -3.1; Insulin prom inh: -111.1

Results for O=C(NCc1cccnc1)/C(=C/c1ccc(-c2ccc(Cl)cc2)o1)S(=O)(=O)c1ccccc1 ?
Autophagy mod: inactive; bCat KO growth: 1.7*; PTEN del growth: 1.3*; L major viab: 100.6*; Insulin prom inh: -21.7
